# Measured values as given in PubChem BioAssay (EPA / NIEHS).
# Inconclusive results are not listed. Active and inactive are the calls of the source. How the source made its calls: active means hit-call score of the fitted dose curve at least 0.9, where 1 is the maximum; inconclusive means response in the unintended direction; inactive means score below 0.9.
# Assays:
# [1] = target: human Colony Stimulating Factor 1 Receptor (CSF1R), CSF1R (gene 1436) (UniProt P07333); assay: NVS_ENZ_hCSF1R: NovaScreen (NVS) Enzymatic Assay for human Colony Stimulating Factor 1 Receptor (CSF1R) (AID 2283150)
# Sequence of human Colony Stimulating Factor 1 Receptor (CSF1R), CSF1R (gene 1436) (P07333 whole entry, looked up): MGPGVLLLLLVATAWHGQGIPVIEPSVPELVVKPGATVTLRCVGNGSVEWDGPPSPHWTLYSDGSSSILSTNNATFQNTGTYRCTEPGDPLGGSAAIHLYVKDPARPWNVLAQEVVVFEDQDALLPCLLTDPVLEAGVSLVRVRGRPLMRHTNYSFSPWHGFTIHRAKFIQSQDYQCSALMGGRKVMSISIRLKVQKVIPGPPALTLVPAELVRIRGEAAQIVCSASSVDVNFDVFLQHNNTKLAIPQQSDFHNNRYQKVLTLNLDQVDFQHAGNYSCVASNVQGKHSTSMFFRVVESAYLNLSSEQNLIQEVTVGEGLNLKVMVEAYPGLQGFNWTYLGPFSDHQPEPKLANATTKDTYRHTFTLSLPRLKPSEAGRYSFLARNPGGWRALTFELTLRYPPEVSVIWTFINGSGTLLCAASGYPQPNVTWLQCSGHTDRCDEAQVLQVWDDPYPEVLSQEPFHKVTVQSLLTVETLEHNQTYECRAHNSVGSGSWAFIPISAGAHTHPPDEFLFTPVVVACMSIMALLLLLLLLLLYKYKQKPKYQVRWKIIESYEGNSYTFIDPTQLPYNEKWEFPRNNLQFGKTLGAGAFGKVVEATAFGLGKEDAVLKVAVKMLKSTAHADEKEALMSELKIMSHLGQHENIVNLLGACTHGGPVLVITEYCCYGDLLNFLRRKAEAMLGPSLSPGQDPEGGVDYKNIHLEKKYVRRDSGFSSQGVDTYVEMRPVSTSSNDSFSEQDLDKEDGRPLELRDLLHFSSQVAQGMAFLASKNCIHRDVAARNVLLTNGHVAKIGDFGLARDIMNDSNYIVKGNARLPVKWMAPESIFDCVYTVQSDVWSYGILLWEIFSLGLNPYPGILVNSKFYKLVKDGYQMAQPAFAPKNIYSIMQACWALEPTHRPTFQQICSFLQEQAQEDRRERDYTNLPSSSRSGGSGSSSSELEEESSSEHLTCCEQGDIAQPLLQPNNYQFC
# Description: (§1) NVS_ENZ_hCSF1R is a biochemical, single-readout assay that uses extracted gene-proteins in a cell-free assay. Measurements were taken 1 hour after chemical dosing in a 384-well plate.NVS_ENZ_hCSF1R is one of one assay component(s) measured or calculated from the NVS_ENZ_hCSF1R assay. It is designed to make measurements of enzyme activity, a form of enzyme reporter, as detected with fluorescence intensity signals by Fluorescence and electrophoretic mobility shift technology.Data from the assay component NVS_ENZ_hCSF1R was analyzed into 1 assay endpoint. This assay endpoint, NVS_ENZ_hCSF1R, was analyzed in the positive analysis fitting direction relative to DMSO as the negative control and baseline of activity. Using a type of enzyme reporter, loss-of-signal activity can be used to understand changes in the enzymatic activity as they relate to the gene CSF1R. Furthermore, this assay endpoint can be referred to as a primary readout, because this assay has produced multiple assay endpoints where this one serves a enzymatic activity function. To generalize the intended target to other relatable targets, this assay endpoint is annotated to the kinase intended target family, where the subfamily is receptor tyrosine kinase.
# (§2) Binding assays used specific radioligands (tritiated, iodinated) with non-radioactive competitive displacement ligands in agonist or antagonist protocols (as indicated) and various reference compounds and inhibitors to titrate specific binding to receptors and transporters. Most enzyme assays (CYPs, kinases, phosphatases, proteases, HDACs) used recombinant protein and specific substrates (fluorescence mostly, some colorimetric and radioactive) and inhibitors, followed by a biochemical separation of substrate and product. All assays for the biochemical HTS were initially run in duplicate at a single concentration (10 uM for CYP450 assays and 25 uM for all others). Assay-chemical combinations meeting a pre-defined threshold (e.g., 30% inhibition and other criteria defined below) were then run in singleton concentration-response format with maximum concentration of 20 uM for CYPs and 50 uM for all others. Each assay was run with positive and negative controls, and concurrent controls on every plate. The follow-up (secondary) screen tested active chemical-pairs in concentration series, as well as a few additional assays not tested in the primary screen, some selected negative inactives, and several cases re-run in the concentration series for confirmatory purposes.
# [2] = target: CDK2 (gene 1017) (UniProt P24941); assay: NVS_ENZ_hCDK2: NovaScreen (NVS) Enzymatic Assay for human Cyclin-Cependent Kinase 2 (CDK2) (AID 2283144)
# Method in brief: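 Cell-free recombinant human CDK2 with fluorescent substrate, product separated by electrophoretic mobility shift; 1 hr read. Primary screen at 25 uM in duplicate, actives retested in concentration-response up to 50 uM; loss of signal versus DMSO.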
# [3] = target: human Casein Kinase 1-delta (CK1D), CSNK1D (gene 1453) (UniProt P48730); assay: NVS_ENZ_hCK1D: NovaScreen (NVS) Enzymatic Assay for human Casein Kinase 1-delta (CK1D) (AID 2283148)
# Sequence of human Casein Kinase 1-delta (CK1D), CSNK1D (gene 1453) (P48730 whole entry, looked up): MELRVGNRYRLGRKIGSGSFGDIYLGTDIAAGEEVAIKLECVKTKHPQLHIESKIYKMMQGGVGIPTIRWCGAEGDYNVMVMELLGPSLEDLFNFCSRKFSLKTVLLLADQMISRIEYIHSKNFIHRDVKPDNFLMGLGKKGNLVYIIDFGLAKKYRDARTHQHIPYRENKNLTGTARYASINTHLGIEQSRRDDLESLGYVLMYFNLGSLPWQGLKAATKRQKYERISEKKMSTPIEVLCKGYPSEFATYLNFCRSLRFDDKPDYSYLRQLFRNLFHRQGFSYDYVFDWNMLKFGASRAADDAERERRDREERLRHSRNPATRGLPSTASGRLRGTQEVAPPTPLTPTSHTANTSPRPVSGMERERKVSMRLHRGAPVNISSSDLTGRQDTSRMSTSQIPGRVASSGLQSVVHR
# Method in brief: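 Recombinant human CK1-delta, cell-free; fluorescent substrate with electrophoretic mobility-shift separation of product, read 1 h after dosing. Single 25 uM duplicate screen, then concentration-response up to 50 uM; loss of signal vs DMSO.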
# [4] = target: human Dual Specificity Protein Phosphatase 3 (DUSP3), DUSP3 (gene 1845) (UniProt P51452); assay: NVS_ENZ_hDUSP3: NovaScreen (NVS) Enzymatic Assay for human Dual Specificity Protein Phosphatase 3 (DUSP3) (AID 2283152);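 further: phosphatase activity of recombinant human DUSP3 on a fluorogenic substrate without cells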
# Sequence of human Dual Specificity Protein Phosphatase 3 (DUSP3), DUSP3 (gene 1845) (P51452 whole entry, looked up): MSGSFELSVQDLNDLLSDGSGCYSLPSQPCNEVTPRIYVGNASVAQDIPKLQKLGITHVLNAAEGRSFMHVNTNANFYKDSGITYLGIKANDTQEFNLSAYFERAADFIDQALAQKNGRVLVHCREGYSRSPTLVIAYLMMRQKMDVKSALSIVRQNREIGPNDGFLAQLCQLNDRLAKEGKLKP
# Method in brief: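 Cell-free assay with recombinant human DUSP3 and fluorogenic substrate, read by fluorescence intensity. Primary screen ran duplicate at 25 uM; actives followed up in concentration series; loss of signal versus DMSO scored.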
# [5] = target: human Elastase, ELANE (gene 1991) (UniProt P08246); assay: NVS_ENZ_hElastase: NovaScreen (NVS) Enzymatic Assay for human Elastase (AID 2283153)
# Sequence of human Elastase, ELANE (gene 1991) (P08246 whole entry, looked up): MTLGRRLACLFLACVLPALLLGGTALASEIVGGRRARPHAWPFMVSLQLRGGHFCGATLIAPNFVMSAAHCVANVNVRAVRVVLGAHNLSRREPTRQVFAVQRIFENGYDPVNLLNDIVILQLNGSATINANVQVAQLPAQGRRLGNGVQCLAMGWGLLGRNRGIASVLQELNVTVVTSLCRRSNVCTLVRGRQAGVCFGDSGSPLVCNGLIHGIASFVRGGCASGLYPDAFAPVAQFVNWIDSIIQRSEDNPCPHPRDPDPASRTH
# Description: NVS_ENZ_hElastase is a biochemical, single-readout assay that uses extracted gene-proteins from Human neutrophils in a cell-free assay. Measurements were taken 1.5 hours after chemical dosing in a 96-well plate.NVS_ENZ_hElastase is one of one assay component(s) measured or calculated from the NVS_ENZ_hElastase assay. It is designed to make measurements of enzyme activity, a form of enzyme reporter, as detected with absorbance signals by Spectrophotometry technology.Data from the assay component NVS_ENZ_hElastase was analyzed into 1 assay endpoint. This assay endpoint, NVS_ENZ_hElastase, was analyzed in the positive analysis fitting direction relative to DMSO as the negative control and baseline of activity. Using a type of enzyme reporter, loss-of-signal activity can be used to understand changes in the enzymatic activity as they relate to the gene ELANE. Furthermore, this assay endpoint can be referred to as a primary readout, because this assay has produced multiple assay endpoints where this one serves a enzymatic activity function. To generalize the intended target to other relatable targets, this assay endpoint is annotated to the protease intended target family, where the subfamily is serine protease.
# as §2
# [6] = target: human Ephrin type-A Receptor 1 (EphA1), EPHA1 (gene 2041) (UniProt P21709); assay: NVS_ENZ_hEphA1: NovaScreen (NVS) Enzymatic Assay for human Ephrin type-A Receptor 1 (EphA1) (AID 2283158);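 further: activity is signal loss versus DMSO meaning EphA1 kinase inhibition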
# Sequence of human Ephrin type-A Receptor 1 (EphA1), EPHA1 (gene 2041) (P21709 whole entry, looked up): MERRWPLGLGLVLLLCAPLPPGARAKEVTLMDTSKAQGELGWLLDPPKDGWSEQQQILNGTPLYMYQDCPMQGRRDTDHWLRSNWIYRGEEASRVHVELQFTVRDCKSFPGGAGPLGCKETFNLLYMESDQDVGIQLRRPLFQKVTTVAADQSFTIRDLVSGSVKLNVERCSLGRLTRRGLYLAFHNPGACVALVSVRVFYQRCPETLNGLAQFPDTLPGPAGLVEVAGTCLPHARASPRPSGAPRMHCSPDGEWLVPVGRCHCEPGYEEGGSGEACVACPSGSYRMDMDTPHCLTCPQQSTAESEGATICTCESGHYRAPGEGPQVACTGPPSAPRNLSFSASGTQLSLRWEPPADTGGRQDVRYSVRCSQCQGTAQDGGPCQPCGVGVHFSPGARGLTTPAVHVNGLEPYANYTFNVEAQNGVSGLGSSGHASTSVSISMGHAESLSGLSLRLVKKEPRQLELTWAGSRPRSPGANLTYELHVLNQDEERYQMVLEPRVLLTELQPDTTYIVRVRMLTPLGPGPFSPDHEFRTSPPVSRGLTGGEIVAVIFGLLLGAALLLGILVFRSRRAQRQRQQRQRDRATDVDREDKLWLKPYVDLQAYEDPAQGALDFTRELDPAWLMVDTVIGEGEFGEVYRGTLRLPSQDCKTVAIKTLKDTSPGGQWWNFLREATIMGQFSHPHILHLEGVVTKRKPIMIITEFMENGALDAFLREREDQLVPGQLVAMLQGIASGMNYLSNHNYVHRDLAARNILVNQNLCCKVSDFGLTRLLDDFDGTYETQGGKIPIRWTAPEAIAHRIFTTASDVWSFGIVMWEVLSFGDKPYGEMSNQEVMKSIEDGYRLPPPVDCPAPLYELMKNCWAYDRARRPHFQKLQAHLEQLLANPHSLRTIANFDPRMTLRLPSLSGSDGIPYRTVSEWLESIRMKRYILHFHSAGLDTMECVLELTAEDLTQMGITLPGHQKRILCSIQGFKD
# Method in brief: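 Cell-free kinase activity with recombinant protein, 1 hour after dosing; product separated by electrophoretic mobility shift, fluorescence read. Primary screen at 25 uM in duplicate; hits run as concentration-response up to 50 uM, relative to DMSO.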
# [7] = target: human FYN Proto-Oncogene, Src family Tyrosine Kinase (Fyn), FYN (gene 2534) (UniProt P06241); assay: NVS_ENZ_hFyn: NovaScreen (NVS) Enzymatic Assay for human FYN Proto-Oncogene, Src family Tyrosine Kinase (Fyn) (AID 2283161)
# Sequence of human FYN Proto-Oncogene, Src family Tyrosine Kinase (Fyn), FYN (gene 2534) (P06241 whole entry, looked up): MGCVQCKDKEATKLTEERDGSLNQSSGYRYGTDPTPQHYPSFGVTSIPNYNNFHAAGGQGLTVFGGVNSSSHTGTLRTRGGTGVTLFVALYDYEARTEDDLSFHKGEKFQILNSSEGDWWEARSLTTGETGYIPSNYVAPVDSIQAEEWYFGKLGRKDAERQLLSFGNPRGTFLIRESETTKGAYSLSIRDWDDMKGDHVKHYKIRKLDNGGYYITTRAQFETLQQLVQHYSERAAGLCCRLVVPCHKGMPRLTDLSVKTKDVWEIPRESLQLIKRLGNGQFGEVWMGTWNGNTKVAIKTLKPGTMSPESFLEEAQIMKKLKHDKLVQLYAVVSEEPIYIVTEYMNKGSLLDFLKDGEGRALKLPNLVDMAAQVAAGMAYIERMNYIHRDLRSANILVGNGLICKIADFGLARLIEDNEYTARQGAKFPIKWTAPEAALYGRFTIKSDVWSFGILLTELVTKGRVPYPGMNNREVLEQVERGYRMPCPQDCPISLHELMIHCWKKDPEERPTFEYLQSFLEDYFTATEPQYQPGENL
# Description: as §1, with “NVS_ENZ_hFyn” for “NVS_ENZ_hCSF1R”, “plate.NVS_ENZ_hFyn” for “plate.NVS_ENZ_hCSF1R”, “NVS_ENZ_hFyn,” for “NVS_ENZ_hCSF1R,”, “FYN.” for “CSF1R.”, “non-receptor” for “receptor”
# as §2, with “Assay-chemical combinations meeting a pre-defined threshold (e.g., 30% inhibition and other criteria defined below) were then run in singleton concentration-response format with maximum concentration of 20 uM for CYPs and 50 uM for all others.” left out
# [8] = target: human Caspase 4 (CASP4), CASP4 (gene 837) (UniProt P49662); assay: NVS_ENZ_hCASP4: NovaScreen (NVS) Enzymatic Assay for human Caspase 4 (CASP4) (AID 2283143)
# Sequence of human Caspase 4 (CASP4), CASP4 (gene 837) (P49662 whole entry, looked up): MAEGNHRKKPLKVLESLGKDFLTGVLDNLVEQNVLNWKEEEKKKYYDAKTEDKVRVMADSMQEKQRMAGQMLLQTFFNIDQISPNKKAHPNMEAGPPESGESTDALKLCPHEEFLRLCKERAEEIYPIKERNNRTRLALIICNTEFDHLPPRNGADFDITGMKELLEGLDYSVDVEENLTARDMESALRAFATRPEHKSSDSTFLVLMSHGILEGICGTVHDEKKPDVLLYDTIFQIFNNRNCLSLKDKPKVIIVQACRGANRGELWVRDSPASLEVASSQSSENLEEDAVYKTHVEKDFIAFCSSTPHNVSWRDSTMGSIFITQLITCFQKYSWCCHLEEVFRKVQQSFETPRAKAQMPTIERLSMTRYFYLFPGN
# Method in brief: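 The cell-free assay used E. coli-expressed enzyme with a fluorogenic substrate, read 2 h after dosing. Signal loss was scored versus DMSO. Screening was in duplicate at 25 uM, then singleton concentration-response up to 50 uM.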
# [9] = target: human Caspase 8 (CASP8), CASP8 (gene 841) (UniProt Q14790); assay: NVS_ENZ_hCASP8: NovaScreen (NVS) Enzymatic Assay for human Caspase 8 (CASP8) (AID 2283146)
# Sequence of human Caspase 8 (CASP8), CASP8 (gene 841) (Q14790 whole entry, looked up): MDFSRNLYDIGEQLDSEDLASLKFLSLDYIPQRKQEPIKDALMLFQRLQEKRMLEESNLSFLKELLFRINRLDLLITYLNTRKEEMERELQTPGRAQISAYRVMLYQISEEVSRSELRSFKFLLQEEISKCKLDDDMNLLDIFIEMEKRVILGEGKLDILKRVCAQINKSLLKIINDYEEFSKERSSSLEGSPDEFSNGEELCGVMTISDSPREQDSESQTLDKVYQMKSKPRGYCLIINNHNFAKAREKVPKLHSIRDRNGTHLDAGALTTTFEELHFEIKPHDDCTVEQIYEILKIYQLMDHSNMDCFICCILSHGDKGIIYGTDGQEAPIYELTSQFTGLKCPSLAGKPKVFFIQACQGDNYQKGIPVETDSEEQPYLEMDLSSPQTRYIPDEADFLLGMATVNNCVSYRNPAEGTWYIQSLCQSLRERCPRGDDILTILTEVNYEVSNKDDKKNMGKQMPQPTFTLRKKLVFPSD
# Description: NVS_ENZ_hCASP8 is a biochemical, single-readout assay that uses extracted gene-proteins from E. coli in a cell-free assay. Measurements were taken 1 hour after chemical dosing in a 96-well plate.NVS_ENZ_hCASP8 is one of one assay component(s) measured or calculated from the NVS_ENZ_hCASP8 assay. It is designed to make measurements of enzyme activity, a form of enzyme reporter, as detected with fluorescence intensity signals by Fluorescence technology.Data from the assay component NVS_ENZ_hCASP8 was analyzed into 1 assay endpoint. This assay endpoint, NVS_ENZ_hCASP8, was analyzed in the positive analysis fitting direction relative to DMSO as the negative control and baseline of activity. Using a type of enzyme reporter, loss-of-signal activity can be used to understand changes in the enzymatic activity as they relate to the gene CASP8. Furthermore, this assay endpoint can be referred to as a primary readout, because this assay has produced multiple assay endpoints where this one serves a enzymatic activity function. To generalize the intended target to other relatable targets, this assay endpoint is annotated to the protease intended target family, where the subfamily is cysteine protease.
# Binding assays used specific radioligands (tritiated, iodinated) with non-radioactive competitive displacement ligands in agonist or antagonist protocols (as indicated) and various reference compounds and inhibitors to titrate specific binding to receptors and transporters. Most enzyme assays (CYPs, kinases, phosphatases, proteases, HDACs) used recombinant protein and specific substrates (fluorescence mostly, some colorimetric and radioactive) and inhibitors, followed by a biochemical separation of substrate and product. All assays for the biochemical HTS were initially run in duplicate at a single concentration (10 uM for CYP450 assays and 25 uM for all others). […] Each assay was run with positive and negative controls, and concurrent controls on every plate. […]
# [10] = target: human Esterase Plasma (ES), BCHE (gene 590) (UniProt P06276); assay: NVS_ENZ_hES: NovaScreen (NVS) Enzymatic Assay for human Esterase Plasma (ES) (AID 2283157)
# Sequence of human Esterase Plasma (ES), BCHE (gene 590) (P06276 whole entry, looked up): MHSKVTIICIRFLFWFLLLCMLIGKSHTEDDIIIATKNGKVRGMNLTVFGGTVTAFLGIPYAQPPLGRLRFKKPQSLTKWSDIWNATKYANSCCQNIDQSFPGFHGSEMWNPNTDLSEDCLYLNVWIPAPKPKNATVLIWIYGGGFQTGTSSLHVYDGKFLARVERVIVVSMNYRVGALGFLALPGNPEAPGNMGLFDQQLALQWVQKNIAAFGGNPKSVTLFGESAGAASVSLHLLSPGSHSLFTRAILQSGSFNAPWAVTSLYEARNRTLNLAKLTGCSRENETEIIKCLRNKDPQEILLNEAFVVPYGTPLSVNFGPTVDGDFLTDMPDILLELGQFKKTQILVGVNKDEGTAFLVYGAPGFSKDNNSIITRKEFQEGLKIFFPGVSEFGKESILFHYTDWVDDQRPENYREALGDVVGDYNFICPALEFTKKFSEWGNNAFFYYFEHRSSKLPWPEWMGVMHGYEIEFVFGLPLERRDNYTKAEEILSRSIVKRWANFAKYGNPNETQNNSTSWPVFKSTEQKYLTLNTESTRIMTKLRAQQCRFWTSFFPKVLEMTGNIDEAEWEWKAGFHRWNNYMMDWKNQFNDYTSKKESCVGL
# Description: NVS_ENZ_hES is a biochemical, single-readout assay that uses extracted gene-proteins from Human plasma in a cell-free assay. Measurements were taken 0.25 hour after chemical dosing in a 96-well plate.NVS_ENZ_hES is one of one assay component(s) measured or calculated from the NVS_ENZ_hES assay. It is designed to make measurements of enzyme activity, a form of enzyme reporter, as detected with absorbance signals by Colorimetric technology.Data from the assay component NVS_ENZ_hES was analyzed into 1 assay endpoint. This assay endpoint, NVS_ENZ_hES, was analyzed in the positive analysis fitting direction relative to DMSO as the negative control and baseline of activity. Using a type of enzyme reporter, loss-of-signal activity can be used to understand changes in the enzymatic activity as they relate to the gene BCHE. Furthermore, this assay endpoint can be referred to as a primary readout, because this assay has produced multiple assay endpoints where this one serves a enzymatic activity function. To generalize the intended target to other relatable targets, this assay endpoint is annotated to the esterase intended target family, where the subfamily is pseudocholinesterase.
# as §2
smiles,measurement,setting,value
CCCOC(=O)c1ccc(O)cc1,outcome,[1],inactive
O=C(O)Cc1cc(I)c(Oc2cc(I)c(O)c(I)c2)c(I)c1,outcome,[2],inactive
same,outcome,[3],inactive
same,outcome,[1],inactive
same,AC50,[4],11 µM (active)
same,AC50,[5],18.5 µM (active)
same,outcome,[6],inactive
same,outcome,[7],inactive
CC(C)(C)CC(C)(C)c1ccc(O)c(-n2nc3ccccc3n2)c1,AC50,[4],10.6 µM (active)
Cc1oc(-c2ccccc2)nc1CCOc1ccc(C[C@H](Nc2ccccc2C(=O)c2ccccc2)C(=O)O)cc1,outcome,[8],inactive
same,AC50,[4],14.9 µM (active)
same,AC50,[5],10.6 µM (active)
CCCCCCCC(=O)O,outcome,[7],inactive
Oc1cc2ccccc2c2ccccc12,outcome,[8],inactive
same,outcome,[9],inactive
same,AC50,[10],14.1 µM (active)
CCCCCCCCCCCCCC[N+](C)(C)C,outcome,[6],inactive
COCC(C)O (stereo unspecified),outcome,[6],inactive
CCCCCCCCOC(=O)CCCCCCCCC(=O)OCCCCCCCC,outcome,[4],inactive
NC(=O)N(O)[C@@H]1C=C[C@H](Oc2cccc(Oc3ccc(F)cc3)c2)C1,outcome,[10],inactive
CCCCCCCCCCCCc1ccccc1S(=O)(=O)O,outcome,[2],inactive
same,AC50,[3],17.4 µM (active)
same,AC50,[1],17.3 µM (active)
same,AC50,[5],38 µM (active)
CCCOc1sc(C(=O)N2CCC(c3cc(CN)ccc3F)CC2)c(C)c1Br,AC50,[4],7.33 µM (active)
same,AC50,[10],8.81 µM (active)
CCCCC(CC)COC(=O)CCCCC(=O)OCC(CC)CCCC (stereo unspecified),outcome,[4],inactive
Cc1cc(CCN2CCN(c3nsc4ccccc34)CC2)cc2c1NC(=O)CC2(C)C,outcome,[1],inactive
same,AC50,[10],22.2 µM (active)
CCN(CC)CCNc1ccc(CNC=O)c2sc3ccc(OC)cc3c(=O)c12,AC50,[3],6.5 µM (active)
same,AC50,[10],0.751 µM (active)
same,AC50,[7],2.1 µM (active)
OC1CCC(C2CCCCC2)CC1 (stereo unspecified),outcome,[10],inactive
CCCCCCCCCCCCCCCS(=O)(=O)Oc1ccccc1,outcome,[4],inactive
same,outcome,[5],inactive
CC(=O)NC1(c2cccc(F)c2)CCN(CC[C@@]2(c3ccc(Cl)c(Cl)c3)CN(c3ccccc3)C(=O)CO2)CC1,AC50,[5],8.58 µM (active)
same,AC50,[10],3.79 µM (active)
NC(=O)N1C(=O)C(C(=O)c2cc(Cl)cs2)c2cc(F)c(Cl)cc21 (stereo unspecified),AC50,[4],12.2 µM (active)
same,AC50,[5],16.9 µM (active)
c1ccc2cc3c(ccc4ccccc43)cc2c1,outcome,[9],inactive
same,AC50,[5],46.9 µM (active)
CCCCC(CC)COC(=O)CCCCC(=O)OCc1ccccc1 (stereo unspecified),outcome,[10],inactive
O=c1c(-c2ccc(O)cc2)coc2cc(O)ccc12,outcome,[3],inactive
CCC(=C(c1ccc(O)cc1)c1ccc(OCCN(C)C)cc1)c1ccccc1,outcome,[7],inactive
CC#C[C@]1(O)CC[C@H]2[C@@H]3CCC4=CC(=O)CCC4=C3[C@@H](c3ccc(N(C)C)cc3)C[C@@]21C,outcome,[4],inactive
same,AC50,[5],2.18 µM (active)
same,AC50,[10],4.97 µM (active)
O=C(O)c1ccccc1C(c1ccc(O)cc1)c1ccc(O)cc1,outcome,[3],inactive
N#C[C@@H]1CC(F)(F)CN1C(=O)CNC1CC2CCC(C1)N2c1ncccn1 (stereo partly specified),outcome,[1],inactive
C=C(C)C(=O)OCCC(F)(F)C(F)(F)C(F)(F)C(F)(F)C(F)(F)C(F)(F)F,AC50,[9],1.96 µM (active)
C[C@@H]1C[C@H]2[C@@H]3CCC4=CC(=O)C=C[C@]4(C)[C@@]3(F)[C@@H](O)C[C@]2(C)[C@@]1(O)C(=O)COP(=O)(O)O,outcome,[6],inactive
COCC(C)OCC(C)O (stereo unspecified),outcome,[3],inactive
same,outcome,[1],inactive
Nc1cccc2c(N)cccc12,outcome,[5],inactive
ClC1=C(Cl)C(Cl)(Cl)C(Cl)=C1Cl,AC50,[4],16.3 µM (active)
same,outcome,[6],inactive
